ERK EGF block: blocks ERK signaling stimulated by EGF. HEK293-V1b, EGF-stimulated phospho-ERK AlphaScreen. Potency, µM (top dose mostly 11.5 µM), usual class: inhibitors. hit rate 0.41% among 130,000. AID 1454; active means well fitted inhibition curve with a large enough effect; further: nearly all actives have a fitted effect of over 55% in size
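Readout: AlphaScreen signal for phosphorylated ERK in lysed HEK293 cells stably expressing V1b. Stimulus 25 nM EGF, 5 min, following 30 min compound exposure. Data scaled to DMSO basal and full EGF activation.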
Large screens that a line does not name were inactive. Only a selection was taken, and hits are over-represented in it overall.

CCCN1C(=O)/C(=C/c2ccc(N3CCOCC3)cc2)NC1=S	none
CC(C)C[C@@H](CC(=O)N[C@@H](CCC(=O)O)CC(=O)O)NC(=O)[C@@H]1CNCC[C@H]1NC(=O)C[C@@H](NC(=O)C[C@H](Cc1ccccc1)NC(=O)[C@@H]1CNCC[C@H]1N)C(C)C	none
C#CCn1cc(/C=N/Nc2nc3ccccc3[nH]2)c2ccccc21	ERK EGF block 25µM
COC(=O)C=P(c1ccccc1)(c1ccccc1)c1ccccc1	none
COc1ccc2oc(-c3ccc(O)cc3)cc(=O)c2c1	none
Cc1cccc(C(=O)Nc2ccc(C(=O)/C=C/c3cccnc3)cc2)c1	none
CCOC(=O)C1=C(C)NC(C)=C(C(=O)OC)[C@@H]1c1cccc(Cl)c1Cl	none
O=C(Oc1ccc(NC2=C(Cl)C(=O)c3ccccc3C2=O)cc1)c1ccc([N+](=O)[O-])cc1	none
Cc1ccccc1NS(=O)(=O)c1ccc(Cl)cc1	none
O=C(Nc1ccc(N2CCN(c3ccc(C(F)(F)F)cn3)CC2)nc1)c1cccs1	none
O=[N+]([O-])c1cc(S(=O)(=O)Nc2ccccc2)ccc1N1CCN(c2ccccc2)CC1	none
Cc1nc(NC2CCCCC2)c2nc(-c3ccccc3)n(CC3CCN(C)CC3)c2n1	none
NC(=S)N=Nc1c(O)[nH]c2ccccc12	none
O=[N+]([O-])c1ccc(Sc2cccc[n+]2[O-])c2nonc12	ERK EGF block 25µM
N#C/C(C(N)=O)=c1/ccc2c(c1)N1C3=C(CCCC3)CC3CCCCC31N=2 (centres undefined)	ERK EGF block 7.9µM
CC1CCN(C2=C(NS(=O)(=O)c3ccccc3)C(=O)c3ccccc3C2=O)CC1	ERK EGF block 18µM
COc1ccccc1CNCCCCCCNCCCCCCCCNCCCCCCNCc1ccccc1OC	none
C[C@@](N)(Cc1ccc(O)c(O)c1)C(=O)O	none
CC(C)[C@@H](CC(=O)N[C@@H]1CCNC[C@H]1C(=O)N[C@H](CC(=O)N[C@@H](CCC(=O)O)CC(=O)O)Cc1ccccc1)NC(=O)C[C@H](Cc1c[nH]c2ccccc12)NC(=O)[C@@H]1CCCC[C@H]1N	none
C=CCOC(=O)C1=C(C)NC(C)=C(C(=O)OCC=C)C1/C=C/c1ccccc1	ERK EGF block 25µM
O=c1cc(-c2ccc(O)cc2)oc2cc(O)ccc12	none
Cc1cc(/C=C2\NC(=S)N(C)C2=O)ccc1N1CCCC1	none
C=C(C(=O)OC)C(NC(=O)OC)c1ccccc1 (centres undefined)	none
COC(=O)C1(C(=O)OC)CC2=CCC3C(=O)N(c4ccccc4)C(=O)C3C2Cc2ccccc2[C@@H]1C[N+](=O)[O-] (some centres undefined)	none
N[C@@H](Cn1ccc(=O)n(Cc2ccccc2C(=O)O)c1=O)C(=O)O	none
COc1cccc([C@@H]2Oc3ccc(Br)cc3C(=O)[C@H]2OC(=O)N[C@H]2CCCc3ccccc32)c1	none
Cc1ccc(NCCC(=O)c2ccccc2)cc1Cl	none
C=CCC(C)(NCc1ccccc1)C(=O)OCC (centres undefined)	none
Cc1ccc2c(Cl)cc(Cl)c(OCC(=O)N3CCCC3)c2n1	none
Cc1ccnc(NC(c2ccsc2)c2ccc3ccc(C)nc3c2O)c1 (centres undefined)	ERK EGF block 32µM
CN(C)c1ccc(-c2nccc(NCCN3CCOCC3)n2)cc1	none
Cc1cc(Cl)ccc1OCC(=O)N1CCCN(C(=O)COc2ccc(Cl)cc2C)CC1	ERK EGF block 32µM
C=C[C@@H]1CN2CC[C@@H]1C[C@@H]2[C@@H](O)c1ccnc2ccc(OC)cc12	none
O=C1C(NS(=O)(=O)c2ccccc2)=C(N2CCN(c3ccc(F)cc3)CC2)C(=O)c2ccccc21	ERK EGF block 25µM
Cc1[nH]c2ccccc2c1/C=N/NS(=O)(=O)c1ccccc1	none
Cc1ccc(S(=O)(=O)NCC(c2ccccc2)N2CCCCC2)cc1 (centres undefined)	none
CC(=O)NC1C(OCCOc2ccc(Cl)cc2Cl)OC(COC(C)=O)C(OC(C)=O)C1OC(C)=O (centres undefined)	none
CN(C)c1ccc(/C=C/c2ccc3c4ccccc4ccc3[n+]2-c2ccccc2)cc1	ERK EGF block 25µM
CCN(CC)S(=O)(=O)c1ccc(Cl)c(NC(=O)COC(=O)c2c(C)noc2C)c1	none
N=c1n(CCN2CCCCC2)c2ccccc2n1CC(=O)c1ccc(Cl)c(Cl)c1	ERK EGF block 28µM
O=C1CC(c2ccc(Br)cc2)NC(c2ccc(Br)cc2)C1c1ccccc1 (centres undefined)	none
Cn1cc(C=O)c2ccccc21	none
Cc1ccc(C)n1-c1ccc(N2CCOCC2)c([N+](=O)[O-])c1	none
Nc1nnc(SCc2nc3scc(-c4ccccc4)c3c(=O)[nH]2)s1	none
COc1cc2ncnc(NCCc3ccccc3)c2cc1OC	ERK EGF block 3.55µM
O=S(=O)(Cc1ccccc1)N=Nc1c(O)[nH]c2ccc(Br)cc12	none
CC(=O)N1[C@H](Cc2ccccc2)C=C[C@]1(C)C(=O)O	none
COc1cc(C(=O)OC2CC[C@]3(C)C4CCC5[C@]6(O)CC(O)[C@]7(O)C(CN8CC(C)CCC8[C@]7(C)O)[C@]6(O)C[C@@]53O[C@]24O)cc(OC)c1OC (some centres undefined)	none
Cn1cc(/C=C2\SC(=O)N(c3ccc(O)cc3)C2=O)c2ccccc21	ERK EGF block 35.5µM
CC(C)OC(=O)[C@@H]1CC[C@H](C)[C@@H](CCCC=O)O1	none
Cc1ccc(C(=O)NN2C(=O)/C(=C/c3cn(C)c4ccccc34)SC2=S)cc1	none
Cc1ccc(N=CC2=C(O)CC(c3ccccc3Cl)CC2=O)cc1 (centres undefined)	ERK EGF block 20µM
Cn1c(-c2nc(-c3ccccc3)cs2)nc2ccccc21	none
O=[N+]([O-])c1cccnc1N/N=C/c1ccccc1O	none
COc1cccc([C@@H]2Oc3ccc(OC)cc3C(=O)[C@H]2OC(=O)NCCOc2ccccc2)c1	none
CN1CCN(c2ccc(C(CC(N)=O)NC(=O)Cc3ccc(Br)cc3)cc2[N+](=O)[O-])CC1 (centres undefined)	none
COc1ccc(-c2nc(-c3cccc([N+](=O)[O-])c3O)cc(=O)o2)cc1OC	none
CCC(C)CCCCC(=O)NC(CCN)C(=O)NC(C(=O)NC(CCN)C(=O)NC1CCNC(=O)C(C(C)O)NC(=O)C(CCN)NC(=O)C(CCN)NC(=O)C(CC(C)C)NC(=O)C(Cc2ccccc2)NC(=O)C(CCN)NC1=O)C(C)O (centres undefined)	none
O=[N+]([O-])c1cc(Cl)ccc1N1CCOCC1	none
CCCCC/C=C\C/C=C\C[C@H](O)/C=C/C=C\CCCC(=O)O	none
CN1C(=O)/C(=C/C=C2/CCCN2C)N(C)C1=S	none
COC(=O)[C@@]1(Cc2ccc(OC)cc2)[C@H]2c3cc(C(=O)N(C)C)n(C)c3C[C@H]2CN1C(=O)c1ccccc1	none
CCCCC/C=C\C\C=C/C=C/C=C/[C@@H](SCC(NC(=O)CCC(N)C(=O)O)C(=O)NCC(=O)O)[C@@H](O)CCCC(=O)O (some centres undefined)	none
Cc1onc(-c2ccccc2)c1C(=O)N/N=C/c1ccco1	none
CC1=NN(c2ccccc2)C(=O)C1c1ccccc1 (centres undefined)	none

Screens deposited in PubChem by National Center for Advancing Translational Sciences (NCATS).
